RE007 growth inh = less growth of the S. pombe RE007 Vpr strain; hit rate 0.21% among 360,000; Potency, µM (doses to about 92.2 µM), most hits filed as inhibitors; AID 651644; S. pombe RE007 Vpr strain, BacTiter-Glo ATP luminescence, 24 h; active means well fitted falling curve with a large enough effect; inconclusive means small, poorly fitted or top-dose-only effect; inactive means no such curve, though single readings can be large or run the other way; further: nearly all actives have a fitted effect of over 50% in size
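Fission yeast strain RE007, carrying one chromosomally integrated HIV-1 vpr copy, was seeded at OD 0.01 in PMG+AL medium with 23 nL pinned compound. After 24 h at 30 °C and 99% humidity, viability was read by BacTiter-Glo luminescence.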
Sm TGR inh = inhibitors of Schistosoma mansoni thioredoxin glutathione reductase. purified TGR, DTNB reduction, TNB absorbance 405 nm. hit rate 3% among 360,000. Q962Y6. Potency, µM (top dose mostly 114 µM), usual class: inhibitors; further: nearly all actives have a fitted effect of over 60% in size
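Kinetic colorimetric format: TGR-catalysed, NADPH-driven DTNB reduction monitored via TNB absorbance. Enzyme dispensed at 20 nM; compound exposure 15 min at room temperature before reaction start.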
TbPYK inhibitor = inhibitors of Trypanosoma brucei pyruvate kinase | TbPYK enzyme, Kinase-Glo Plus ATP luminescence, 45 min | Potency, µM (highest dose often 76.8 µM), hits mostly inhibitors | hit rate 0.12% among 410,000; further: nearly all actives have a fitted effect of over 50% in size
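In this concentration-response screen, enzyme-free wells defined baseline while DMSO plates tracked drift. Each reaction combined TbPYK, substrate, compound and 130 uM ADP for 45 min at room temperature. Kinase-Glo Plus luminescence gave the signal.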
FMDV antiviral = blocks foot and mouth disease virus | hit rate 1.2% among 410,000 | AID 1159524 | FMDV antiviral cell-based qHTS | Potency, µM (titrated, usually from 57.9 µM), hits mostly inhibitors; calls by dose curve; tested in HEK293T cells; further: read-out not given here; nearly all actives have a fitted effect of over 45% in size
Numbers stand for hits; i = inactive; ? = inconclusive; nt = no result shown; [ ] = remark or other dose. The list is not random: actives were taken first. Their share in the collection is about 3.7%. Unless noted, the call rests on the fitted dose curve; in most records, active means well fitted curve in the direction sought with a large enough effect; inconclusive means small, poorly fitted or top-dose-only effect, or another doubt; inactive means no such curve, though single readings can be large; an effect the other way counts as inactive or inconclusive.

SMILES	RE007 growth inh	Sm TGR inh	TbPYK inhibitor	FMDV antiviral
CCOc1ccc(N2CC(NC(=O)c3ccc(S(=O)(=O)N4CCCCC4)cc3)CC2=O)cc1 (stereo not drawn)	nt	i	i	i
Cc1ccc(OC(=O)CCS(=O)(=O)c2ccc(C)cc2)cc1	i	i	i	i
COc1cc(/C=C/C(=O)c2ccc3c(c2)OCCO3)cc(OC)c1OC	i	i	i	?
O=C(Nc1nc(-c2ccccc2)cs1)C1CCCN(S(=O)(=O)c2ccccc2)C1 (stereo not drawn)	i	i[11.4 µM]	i	10µM
Cc1cnc(C)c(-c2ccc(F)c3c2OC(CNC(=O)Cc2c(C)[nH]c4ccccc24)C3)n1 (stereo not drawn)	nt	nt	nt	i
CN1C(=O)NC(c2cccc(O)c2)C(C(=O)c2cccs2)C1(O)C(F)(F)F (stereo not drawn)	i	3.5µM	i	nt
CCC(=O)[C@@H](C)[C@@H](OC(C)=O)[C@H](C)C[C@@H](C)[C@H]1OC(=O)C[C@@]2(O)CC=C(C)C(O2)C(C)=CCCC[C@H](O[C@H]2C[C@@H](OC(N)=O)[C@H](OC(C)=O)[C@@H](C)O2)C=C[C@H](C)C[C@H]1C	i	nt	i	i
Cc1onc(C(=O)Nc2cccc(C(F)(F)F)c2)c1[N+](=O)[O-]	i	i	i	i
S=C(NCc1ccncc1)Nc1ccc(Cl)cc1Cl	i	35.5µM	i	i
CCc1ccc(NC(=O)Nc2ccccc2OCc2cc(=O)n3ccccc3n2)cc1	nt	i	i	i
OC(c1cccnc1)c1ccc2c(c1)CN(Cc1cn(-c3ccccc3)nc1-c1ccccc1)CCO2 (stereo not drawn)	nt	nt	nt	i
CC(=O)c1ccc(NC(=S)N2CCCCCC2)cc1	i	i	i	i
COc1cc(NC(=S)Nc2cccnc2)cc(OC)c1OC	i	32µM	i	nt
Cc1ccc(Cl)cc1NC(=O)Cn1c(=O)n(CCC(=O)N2CCc3ccccc3C2)c(=O)c2ccccc21	nt	i	i	i
CC1CCN(S(=O)(=O)c2ccc3c(c2)N(CC(=O)N2CCN(c4ccccc4)CC2)C(=O)CO3)CC1	nt	i	i	i
CN[C@H]1C[C@@H](N)[C@H](O)[C@@H](O[C@@H]2O[C@H](CO)[C@H](O)[C@@H]3OC4(O[C@H]23)O[C@H](C(N)CO)[C@H](O)[C@H](O)[C@H]4O)[C@@H]1O (stereo partly drawn)	nt	nt	nt	i
COc1ccc(OC)c(CN2CCCC(n3cc(C(=O)N4CCCCC4)nn3)C2)c1 (stereo not drawn)	nt	nt	nt	i
CCc1cc(C(=O)NCC2Cc3cccc(-c4ccc(C(=O)OC)cn4)c3O2)no1 (stereo not drawn)	nt	nt	nt	i
O=C(O)Cc1sc(N/N=C\c2ccccc2)nc1-c1ccccc1	i	2.2µM	i	i
COc1cc(/C=C/C(=O)C2C(=O)C=C(C)OC2=O)cc(OC)c1O (stereo not drawn)	i	i	i	18µM
CCOc1ccc(C(=O)NCCc2csc(-c3cccc(C)c3)n2)cc1	nt	i	i	i
CC(C)CCNC(=O)c1cc(Sc2ccc(F)cc2F)nc2ccccc12	nt	i	i	i
N=c1n(CCO)c2ccccc2n1CCOc1ccc(Cl)cc1Cl	i	i	i	28µM
O=c1c(CN2CCN(Cc3ccccc3)CC2)coc2ccc(Cl)cc12	?	7.1µM	i	i
COc1ccc(CCNC2=C(Cl)C(=O)N(CCc3ccccc3)C2=O)cc1OC	i	i	i	22µM
SMILES	RE007 growth inh	Sm TGR inh	TbPYK inhibitor	FMDV antiviral
C#CCN(C[C@@H]1[C@@H](OC(=O)NCc2ccc(OC)c(OC)c2)[C@@H](OC(=O)NCc2ccc(OC)c(OC)c2)Cn2c(=O)ccc(=O)n21)S(=O)(=O)c1ccc(C)cc1	i	nt	i	?
COC(=O)c1ccc(C(=O)OC)c(NC(=O)c2c(-c3ccccc3)c(-c3ccccc3)nn(C)c2=O)c1	nt	i	i	i
O=C(CCCCCn1c(=O)c2sccc2n(Cc2ccccc2Cl)c1=O)NCc1ccc2c(c1)OCO2	nt	i	i	i
COc1ccc(C2(C(=O)NCc3ccco3)CCCC2)cc1OC	i	44.7µM	i	i
Cc1noc(C)c1-c1nc(N(C)C)c2ccccc2n1	nt	nt	nt	i
CCOC(=O)c1cc(-c2ccco2)nc2c1c(C)nn2CCC#N	i	4µM	i	i
COc1ccc(-n2nnc3c(SC(C(C)=O)C(=O)N(C)C)ncnc32)cc1 (stereo not drawn)	i	i	i	31.6µM
C/C=C(/C)C(=O)Nc1cccc(C2=NOC3(C2)C[C@H](C(N)=O)N(C(=O)Cc2ccc([N+](=O)[O-])cc2)C3)c1 (stereo partly drawn)	i	i	i	i
COc1ccc(OC)c(CCNC(=O)c2c(C)nn(-c3ccc(F)cc3)c2-n2cccc2)c1	nt	i	i	?
CNC(=S)Nc1ccc(Cc2ccncc2)cc1	i	39.8µM	i	i
COc1ccc(C2CC(=O)C3=C(C2)Nc2ccccc2N(C(C)=O)C3c2ccco2)cc1 (stereo not drawn)	i	i	i	i
O=C(COC(=O)c1cncc(Br)c1)NCc1ccco1	i	25.1µM	i	i

Screens: PubChem BioAssay, National Center for Advancing Translational Sciences (NCATS)
